The list is not random: actives were taken first. Their share in the collection is about 6.9%.
JNK3 blocker = inhibitors of human JNK3 kinase; P53779; purified JNK3 kinase activity, HTS; inhibition, % at 8 µM; hit rate 0.61% among 60,000; AID 746; in the data active = inhibition above about 17%;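 note: 0% = DMSO and 100% = reference inhibitor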
Her2 expr inh = Her2 kinase expression inhibition | SKBR-3 HER2 protein level, AlphaScreen, 18-24 h; hits give low values | HER2 level % of control, % at 10 µM | hit rate 0.69% among 65,000;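 active = HER2 level under 5% of the carrier-only control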;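 note: 100% = DMSO carrier and 0% = 500 nM PU-H71 HSP90 inhibitor; lower value means stronger loss of Her2 protein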
Target sequence (P04626 whole entry, looked up): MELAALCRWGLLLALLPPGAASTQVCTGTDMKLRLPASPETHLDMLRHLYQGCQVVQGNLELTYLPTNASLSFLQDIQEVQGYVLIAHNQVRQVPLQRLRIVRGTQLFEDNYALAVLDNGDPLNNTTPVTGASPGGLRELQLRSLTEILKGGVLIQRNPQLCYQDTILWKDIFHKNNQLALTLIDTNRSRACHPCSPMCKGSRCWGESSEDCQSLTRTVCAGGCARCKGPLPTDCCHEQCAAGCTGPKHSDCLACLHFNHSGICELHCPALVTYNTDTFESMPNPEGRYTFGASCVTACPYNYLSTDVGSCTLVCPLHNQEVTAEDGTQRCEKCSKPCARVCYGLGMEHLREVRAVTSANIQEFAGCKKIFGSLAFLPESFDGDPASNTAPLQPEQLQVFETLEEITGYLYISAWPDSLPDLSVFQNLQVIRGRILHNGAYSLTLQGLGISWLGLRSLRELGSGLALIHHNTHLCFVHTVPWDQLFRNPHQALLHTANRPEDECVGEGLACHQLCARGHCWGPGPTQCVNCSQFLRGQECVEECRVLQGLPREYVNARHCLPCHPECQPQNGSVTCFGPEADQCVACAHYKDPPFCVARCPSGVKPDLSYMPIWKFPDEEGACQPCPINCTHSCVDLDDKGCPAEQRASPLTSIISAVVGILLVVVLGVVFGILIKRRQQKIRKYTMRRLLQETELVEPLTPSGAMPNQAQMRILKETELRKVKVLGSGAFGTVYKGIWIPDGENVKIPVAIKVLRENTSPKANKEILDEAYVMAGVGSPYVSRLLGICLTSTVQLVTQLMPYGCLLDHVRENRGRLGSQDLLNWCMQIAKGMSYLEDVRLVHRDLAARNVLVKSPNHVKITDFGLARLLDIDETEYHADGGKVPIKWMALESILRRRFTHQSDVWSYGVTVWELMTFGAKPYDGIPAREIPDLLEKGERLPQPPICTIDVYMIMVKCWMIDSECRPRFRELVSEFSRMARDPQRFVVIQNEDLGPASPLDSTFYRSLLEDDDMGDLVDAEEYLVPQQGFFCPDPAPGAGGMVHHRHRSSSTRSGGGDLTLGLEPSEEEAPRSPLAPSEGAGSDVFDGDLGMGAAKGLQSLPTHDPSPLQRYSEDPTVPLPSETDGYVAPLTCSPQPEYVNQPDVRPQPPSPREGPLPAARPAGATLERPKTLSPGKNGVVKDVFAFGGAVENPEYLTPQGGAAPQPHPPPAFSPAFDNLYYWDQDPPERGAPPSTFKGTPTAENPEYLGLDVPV
FXIa inh mix = factor XIa (human) inhibition, mixture screen; hit rate 0.19% among 62,000; P03951; purified FXIa, fluorogenic substrate, pooled mixtures; inhibition, % at 5 µM; AID 680;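 note: each value is inhibition by a whole ten-compound pool holding the compound; 0% = enzyme with no mixture and 100% = wells lacking enzyme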
M1 agonist = M1 muscarinic receptor agonism | CHO-M1 cells, Fluo-4 calcium fluorescence, agonist mode; hits give high values | B-score at 10 µM | hit rate 3% among 64,000 | AID 626;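 active = fluorescence rise, raw or as B-score row- and column-corrected plate score, outside the 99.7% band of its plate's samples, either direction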
M1 antagonist = blocks the rat M1 muscarinic receptor response to acetylcholine | CHO-M1 cells, Fluo-4 calcium, ACh EC80 antagonist mode; hits give low values | B-score at 10 µM | hit rate 3.4% among 64,000;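 active = calcium fluorescence response, raw or row-and-column corrected B-score, differing from the plate sample mean either way at a set confidence level, mostly lower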
FXIIa inh mix = blocks human factor XIIa in pooled compound mixtures | AID 684 | inhibition, % at 5 µM | hit rate 0.2% among 62,000 | P00748 | purified FXIIa, fluorogenic substrate;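 note: 0% = enzyme without compound and 100% = no enzyme blank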
M1 antag confirm = M1 muscarinic receptor (rat) antagonism, confirmed | AID 677 | hit rate 43% among 1,700 | shares compounds with M1 antagonist | CHO-M1 cells, Fluo-4 calcium, ACh EC80 antagonism; hits give low values | calcium response (max-min fluorescence) at 10 µM;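 active = calcium response below the same-plate mean of wells given acetylcholine alone at its 80%-effect dose, minus 3 SD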;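 note: raw fluorescence intensity difference in arbitrary instrument units and not normalized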
mGluR4 antag = acts on human mGluR4 in M1 antagonist selectivity test; fluorescence response (max-min) at 10 µM; hit rate 0.9% among 1,700; shares compounds with M1 antagonist; CHO-mGluR4 calcium flux, Fluo-4 fluorescence, glutamate EC80; hits give low values;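 active = fluorescence response below the plate's average for near-maximal glutamate wells, less 3 SD of those wells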;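 note: raw unnormalized fluorescence span taken in the window right after glutamate addition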
* hit, by the source's call; x = no result shown. Cut-off read from the data, not from the text of the source, unless noted: active = inhibition above about 20% (passing the limit was not always enough); inactive = the rest.

SMILES | JNK3 blocker | Her2 expr inh | FXIa inh mix | M1 agonist | M1 antagonist | FXIIa inh mix | M1 antag confirm | mGluR4 antag
COc1ccc(-c2cc3nc(C)c(CCC(=O)N4CCCCC4)c(C)n3n2)c(OC)c1 | -6 | 74 | -8 | 0.55 | -0.0045 | -6 | x | x
CCCn1c(SCC(=O)Nc2nnc(C)s2)nnc1-c1ccoc1C | -8 | 97 | 6 | -0.017 | -0.083 | 12 | x | x
CON(C)c1nc(OCCNC(=O)OCc2ccc(Cl)cc2Cl)nc(N(C)C)n1 | 1 | 104 | 3 | 0.41 | -0.51 | 12 | x | x
Cn1c(Cc2ccccc2)nnc1SCC(=O)Nc1ccc2c(c1)OCCO2 | 6 | 86 | 6 | -0.51 | -0.32 | 3 | x | x
COc1ccc(-c2nnc(SCC(=O)Nc3ccccc3OC)o2)cc1 | 2 | 78 | 10 | -0.37 | -0.07 | -1 | x | x
N#CC(C(=O)c1ccco1)c1ccccn1 (stereo not given) | 13 | 99 | 7 | 0.052 | -0.068 | 37 | x | x
CCOC(=O)CCCCC(=O)c1[nH]c(=O)[nH]c1CSc1nc2ccccc2[nH]1 | -42 | 101 | 3 | x | x | 5 | x | x
COc1cccc(C2=CC(c3cc(OC)ccc3OC)n3nnnc3N2)c1 (stereo not given) | 0 | 42 | -1 | -0.47 | 0.035 | 5 | x | x
Cc1ccc(Cn2nnc3c(=O)n(Cc4cccc(C)c4)cnc32)cc1 | -2 | 136 | x | -1.2 | -3.4* | x | 481* | 205
Brc1ccc(-c2cnc3n2CCCC3)cc1 | -2 | 144 | x | -0.54 | -3* | x | 288* | 240
CCC(c1ccccc1)c1nc(-c2ccccn2)no1 (stereo not given) | -4 | 75 | 7 | 0.89 | -6* | -12 | 621 | 239
CCN(CC)c1ccc(C2C(C(=O)OC)=C(C)NC(C)=C2C(=O)OC)cc1 | 0 | 83 | 3 | -0.19 | -2.7* | 4 | 209* | 249
CCOC(=O)C1CCN(C(c2cc3ccc(C)c(C)c3[nH]c2=O)c2nnnn2C2CCCCC2)CC1 (stereo not given) | -2 | 111 | -4 | 1.7 | 0.88 | -6 | x | x
CN1CCCC(OC(=O)c2cc(Br)ccc2Cl)C1 (stereo not given) | -1 | 84 | 4 | -0.014 | -6.6* | 2 | 412* | 213
O=C(Nc1ccc2c(c1)OCO2)C1CCN(S(=O)(=O)c2cccc3cccnc23)CC1 | -3 | 79 | 14 | 3.5 | -0.86 | -1 | x | x
O=C(CSCSCC(=O)NCC1CCCO1)NCC1CCCO1 (stereo not given) | -3 | 134 | 0 | 0.5 | -1.1 | -1 | x | x
c1ccc(-c2oc3ncnc(NCCCn4ccnc4)c3c2-c2ccccc2)cc1 | 2 | 57 | 2 | 0.037 | -3.9* | 4 | 435 | 145*
O=C1CC(c2ccc(Cl)cc2)CC(O)=C1C=NCCN1CCNCC1 (stereo not given) | x | 101 | 9 | -0.58 | -5.3* | 7 | 512* | 184
COCCn1c(C23CC4CC(CC(C4)C2)C3)n[nH]c1=S | 8 | 77 | 3 | 0.98 | -2.8* | 2 | 610 | 257
COC(=O)c1cccc(CSc2nnc(C)s2)c1 | 9 | 74 | 5 | 0.35 | 0.94 | 7 | x | x
O=C(Nc1nc(-c2ccc(S(=O)(=O)N3CCCC3)cc2)cs1)C1COc2ccccc2O1 (stereo not given) | -1 | 109 | -1 | -1.9 | -8.7* | 4 | 559 | 206
CSc1ccc(-c2nnn(Cc3ccc(C)cc3)n2)cc1 | x | 204 | 4 | 1.4 | -5.4* | 10 | 617 | 244
COC(=O)c1cc2c(=O)n3ccccc3nc2n(C(C)C)c1=N | 6 | 81 | -16 | -0.72 | -0.29 | 6 | x | x
Cc1ccc(S(=O)(=O)NC(CC(=O)N2CCc3ccccc32)c2ccco2)cc1 (stereo not given) | 6 | 74 | 5 | 0.35 | -4.4* | -2 | 484 | 189
COc1cc(Cl)c(S(=O)(=O)NCc2cccnc2)cc1Cl | 3 | 93 | 5 | -0.23 | 0.062 | 11 | x | x
SMILES | JNK3 blocker | Her2 expr inh | FXIa inh mix | M1 agonist | M1 antagonist | FXIIa inh mix | M1 antag confirm | mGluR4 antag
CN(C)CCOC(=O)C1(c2ccccc2)CCOCC1 | 5 | 57 | -3 | -1.4 | -3.2* | 10 | 362* | 202
COc1ccc2cc(CN(CC3COCCO3)S(=O)(=O)c3ccccc3)c(=O)[nH]c2c1 (stereo not given) | 2 | 165 | 6 | 0.0011 | 0.11 | -2 | x | x
COCC(C)NCc1ccccc1C (stereo not given) | 3 | 92 | 9 | -1.3 | 0.5 | -17 | x | x
CCCCCC(=O)Nc1ccc(N2CCN(CC)CC2)c(Cl)c1 | 3 | 94 | 0 | 0.38 | -11* | -19 | 46* | 259
CCOC(=O)C1=C(C)NC(=O)NC1c1ccc(N(CC)CC)cc1 (stereo not given) | 0 | 93 | 8 | 0.83 | -3.1* | 5 | 391* | 274
COc1ccc(OC)c(C2C=C(c3ccc(C)c(C)c3)Nc3nnnn32)c1 (stereo not given) | 3 | 47 | -1 | -0.63 | 0.88 | 2 | x | x
CCOc1ccc2c(c1)c1nnc(SCC(=O)N3CCCCC3C)nc1n2C (stereo not given) | -3 | 92 | -37 | -0.33 | -3.2* | -2 | 435 | 213
COC(=O)c1[nH]c2ccc(Br)cc2c1NC(=O)CN1CCN(C2CCCCC2)CC1 | -4 | -21* | 10 | 0.6 | -7.5* | 2 | 324* | 256
COC(=O)C(C#N)c1nc2ccccc2nc1N1CCCC1 (stereo not given) | 8 | 89 | 2 | -0.018 | 0.7 | 3 | x | x
COc1ccc(CNC(=O)CN(CC2CCCO2)C(=O)CNS(=O)(=O)c2ccccc2)cc1 (stereo not given) | -2 | 91 | 3 | -0.76 | -2.4* | 1 | 546 | 189
Cc1cc(=O)oc(C)c1C(=O)N1CCN(C(c2ccccc2)c2ccccc2)CC1 | -1 | 99 | 4 | -0.092 | -0.71 | 4 | x | x
CN1CCc2c(c3c(n2C)CCN(C)[C@@H]3c2cccnc2)[C@H]1c1cccnc1 | 5 | 102 | 5 | 0.45 | -3.1* | 3 | 624 | 225
c1ccc(CCN2CN(CCCN3CCOCC3)c3nc4ccccc4n3C2)cc1 | -9 | 102 | 1 | -0.23 | -1.9* | 11 | 442 | 187
CCS(=O)(=O)N1CCC(C(=O)NCCN2CCN(Cc3ccccc3)CC2)CC1 | 0 | 86 | -21 | -0.078 | -3.4* | 2 | 519 | 201
Cc1ccc(CS(=O)(=O)CCC(=O)NCCN2CCCC2)cc1 | -1 | 84 | 8 | 0.39 | 0.029 | 10 | x | x
COCC(COCCCNC(=O)Nc1ccc(Br)cc1)OC (stereo not given) | 3 | 93 | 5 | -0.34 | -1.6* | 3 | 553 | 214
CCOc1cc(C(=O)NCc2ccncc2)cc(OCC)c1OCC | 1 | 94 | 5 | 0.15 | 0.056 | -8 | x | x
